Source: the supplement of paper PMC6555819

Experiments:
Assay in all cases: PBM binding z-score (relative to random genomic background probes); higher = stronger binding; sequences stand for … in GC…GCGATTGACAGCGTAGAATGAAGG
[1] = test system: RARg:RXRa (NR concentration 270 nM, RXRa partner concentration 90 nM)
Method in brief: (§1)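 Regression normalization was applied to scanned fluorescence from custom Agilent 4×180K protein-binding microarrays. Before scanning, arrays were incubated 1 h with ligand-free nuclear receptor dimers, and binding was detected with antibodies against each partner (one per run). Binding z-scores use the random background probes as reference.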

[2] = test system: RARg homodimer (NR concentration 270 nM)
Method in brief: as §1

[3] = test system: RXRa DBDmut IVT, anti-RXR (DBD mutation: RXRa K156A/R161A, NR concentration 90 nM)
Method in brief: as §1

[4] = test system: RXRa homodimer (NR concentration 180 nM)
Method in brief: as §1

[5] = test system: THRa:RXRa (NR concentration 90 nM, RXRa partner concentration 90 nM)
Method in brief: as §1

[6] = test system: THRa homodimer (NR concentration 90 nM)
Method in brief: as §1

[7] = test system: VDR homodimer (NR concentration 270 nM)
Method in brief: as §1

Sequence | PBM binding z-score [1] | PBM binding z-score [2] | PBM binding z-score [3] | PBM binding z-score [4] | PBM binding z-score [5] | PBM binding z-score [6] | PBM binding z-score [7]
ACGCGGAGGACAAAGGTCAGAGCTACGCCAGTGA | 6.23 | 5.34 | 0.687 | 5.4 | 3.38 | 0.463 | 0.908
TCTTGTAGATCAATAGAAGTTAAGAAAGTGCGCT | 0.119 | 0.155 | 1.24 | 0.537 | 0.00398 | -0.786 | 0.102
AGTCAAAGTTGAGGACGAGGTAACGTAAAGCACG | 1.38 | 1.24 | -0.405 | 0.856 | 3.3 | 1.96 | 0.344
TTGCCAAGGTGAAAGGTCGTTGATGCACGCCTTG | 4.33 | 2.25 | 0.468 | 5.91 | 3.3 | 0.784 | 1.34
CGTCCAAGGTCAAGGTCAATGAAAGAGACTCGAA | 7 | 7.87 | 3.91 | 6.52 | 4.35 | 3.41 | 3.28
TCTGCTAGGTCATCGATGGTCAGCTAATCTGCTA | 3.79 | 4.88 | 1.53 | 2.73 | 3.33 | 0.553 | -0.0904
CCTCGGAGGACAGAAGGTCAAAGCTGTCCGCTTT | 4.94 | 4.52 | 0.948 | 4.07 | 3.2 | 0.161 | 0.867
CAAACTAGGTCAAGAGGTCAAAGTTCGCTTCCCG | 8.33 | 7.43 | 3.49 | 8.33 | 4.67 | 2.78 | 5.53
CGAACTAGGTCATTGACAGGACAGTGGATAGTAA | 4.35 | 4.34 | 2.35 | 2.59 | 2.76 | 0.809 | 1.22
ATCGAAAGGTCTAAGGTGAGTATACCCACCCGAA | 1.27 | 1.29 | -0.301 | 1.25 | 2.28 | 1.67 | 0.152
TCGAGTAGGTCACGGGGGCATTCAGGGATGAAGA | 6.77 | 6.69 | 2.23 | 6.31 | 4.48 | 1.6 | 3.74
TCTTGTAGATCAACAGGAGGTTAATAAAGATCGA | 0.776 | 0.301 | 0.161 | 1.03 | 0.904 | -0.0853 | -0.179
AATACAGGGTGACTAGGCCAGAGTAGGTACGAAT | 0.739 | 0.693 | -0.419 | 0.911 | 0.915 | 0.154 | 0.309
CAAACTAGGTCACCGAAAGGTCAAAGTCCGCATG | 8.9 | 8.27 | 2.98 | 7.88 | 4.72 | 2.96 | 4.24
TAGCCTAAGTCATGCGGGCCAGTATAGTGTCGGC | -0.283 | -0.412 | -0.949 | -0.136 | -0.34 | -0.848 | -1.04
TCTAGTTGGTCACGGAGGGCACACACGACGGGTA | 2.15 | 2.4 | 0.575 | 1.35 | 1.03 | 0.258 | 0.915
AGTCAAACTTCAGGACGAGGTAACGTAAAGCACG | 0.505 | 0.586 | -0.343 | 0.511 | 2.44 | 1.77 | -0.0917
CTATGTAGGTTACGGGGGTCATTCAGTTTGAAAG | 5.91 | 4.59 | 2.61 | 6.14 | 4.12 | 2.03 | 5.93
CGAACTAGGTCAAAGGACATTGAAAGGCGACGTA | 4.1 | 4.34 | 1.63 | 3.33 | 2.82 | 0.495 | 0.442
CGAACTAGGTCGAGGACAGTGAATCTCCGCACGC | 0.749 | 1.36 | 0.54 | 0.381 | 2.11 | 1.45 | 0.0594
CCTACTGGGCCAAAGAGGTCATTGATGCCGATAA | 4.01 | 3.31 | 1.39 | 4.45 | 3.35 | 0.927 | 3.97
TATCAAAGTTCAAAGGTAACGTAAGTATCCACAC | 6.25 | 6.03 | 4.5 | 7.49 | 3.56 | 0.168 | 4.2
CGTCCAAGGTCAATGCTAGATCAGTGAAAGCATT | 5.61 | 5.86 | 3.56 | 4.83 | 3.51 | 1.97 | 2.34
CGAACTAGGTCACCCAGGACAGTGAATACATTGA | 4.24 | 5.04 | 2.03 | 3.13 | 3.66 | 2.18 | 1.89
CGAACTAGGTCATCCAGGTCAGTGAATACATTGA | 4.85 | 5.61 | 2.52 | 3.47 | 4.21 | 2.83 | 3.77
TAGCCTAGGTTATGGGCCAGTATACCACGCGAAC | 0.379 | 0.719 | -0.976 | 0.432 | 0.373 | -0.271 | -0.399
AGTCAAAGTTCAGGACGACGTAACGTAAAGCACG | 3.78 | 4.45 | 2.93 | 2.66 | 2.02 | 0.216 | 2.05
CCTTACGGGTAACGAGGTTATAGCACGACGAGCG | 1.01 | 0.837 | -0.598 | 1.43 | 1.35 | 0.247 | 0.527

Sequence | PBM binding z-score [1] | PBM binding z-score [2] | PBM binding z-score [3] | PBM binding z-score [4] | PBM binding z-score [5] | PBM binding z-score [6] | PBM binding z-score [7]
CCTAGTTGTTCAGGAGGTCACACACCGGATATGA | 4.48 | 4.35 | 1.15 | 4.73 | 3.62 | 2.81 | 3.5
TTACCAAGGTGAAAGGTCGTTGCTGCACGCCTTG | 4.15 | 1.94 | 0.854 | 5.85 | 3.37 | 0.758 | 1.74
CGAACTAGGTCAAGGGACAGTGAAAGGCGACGTA | 3.82 | 4.43 | 0.75 | 2.43 | 2.63 | 0.755 | 0.0374
CGTCCAAGGTCAGCGGGTCAGTGAAAGCGACGTG | 6.32 | 6.61 | 2.67 | 4.98 | 3.74 | 2.34 | 1.76
GATACAGGGTCAGCTACAGGCCAGAGTATGGAAA | 5.37 | 4.29 | 1.25 | 4.23 | 2.83 | 0.162 | 0.801
AGTCAAAGTTCATCTAGGTAACATAAGATATGCT | 5.69 | 6.1 | 4.79 | 4.84 | 3.19 | 0.324 | 5.55
AGTCAAAGTTCAGGACGAGGTAACGTTAAGCACG | 4.79 | 4.82 | 3 | 2.87 | 3.83 | 1.82 | 2.56
CCTACTCGGCCAAAAAGGTCATTGATGCCGATAA | 4.7 | 4.45 | 1.13 | 4.82 | 3.33 | 1.22 | 2.91
GGAACGAGGTCAAGTTGATAGCAGAGTTTGATGG | 6.84 | 7.08 | 4.6 | 7.65 | 4.27 | 2.78 | 5.11
CCTGCTAGGTCATGGTCAGCGAATCTACAGTATG | 4.05 | 4.93 | 1.92 | 3.09 | 2.9 | 1.16 | 0.226
ATCGAAAGGTCCAAGGTGAGTATACCCACCCGAA | 0.919 | 1.08 | 0.0908 | 0.853 | 1.35 | 0.653 | 0.214
ATCGAAAGGTCCACGAGGTGAGTATACACCGTTT | 1.13 | 1.3 | 0.571 | 0.952 | 1.96 | 0.835 | 0.691
CCTACTGGGTCACGAAAGGTCATTGATTCAGTGA | 6.96 | 6.81 | 1.69 | 7.05 |  | 1.82 | 2.59
CCTTACGGGTCACTCCAGGTCATAGCATCGGAGT | 5.28 | 5.41 | 1.08 | 5.06 |  | 3.03 | 2.49
AATACAGGGTCATCGTAGGTCAGAGTACGCACAG | 6.41 | 5.81 | 3.75 | 6.77 |  | 2.38 | 4.46
CGAACGAGGTCATCCAGGACAGTGAATACATTGA | 6.67 | 6.52 | 4.86 | 7.28 |  | 3.83 | 6.44
TAGCCTAGGTCATACAGGGGCCAGTATAGAAAGC | 5.98 | 4.71 | 1.04 | 3.26 | 3.27 | 0.799 | 0.824
CCTACTGGGCCAAAAAGTTCATTGATGCCGATAA | 1.48 | 1.8 | 1.51 | 0.748 | 0.849 | -0.23 | 4.38
AATACAGGGTCATCTTAGGCCAGAGTACGCACAG | 5.61 | 5.2 | 3.85 | 6.42 |  | 2.11 | 3.76
CCGAATAGGTTACGAGGGGGCATTCAGTGCGAAT | 3.99 | 2.87 | 1.75 | 3.03 | 4.03 | 0.692 | 3.51
ATATGTAGGTTATCGGGTCATACAGTTTGCGCAT | 3.64 | 2.84 | 1.67 | 3.87 | 3.68 | 2.82 | 3.52
ATATGTAGGATAGCTGGGGTCATTCAGACTAGGC | 3.3 | 2.31 | 1.61 | 4.92 | 4.2 | 3.17 | 5.01
CAAACCAGGTCAAGAGGTCAAAGTCCGCTTCCCG | 8.29 | 7.56 | 3.21 | 8.5 |  | 3.54 | 5.13
ATATGTAGGTTAACTGGGGTCATTCAGACTAGGC | 4.95 | 3.7 | 2.76 | 5.82 |  | 3.07 | 5.41
ACTCGGATGACAAAGGTCAGAGCTACGCCAGTGA | 4.9 | 4.66 | 0.624 | 4.83 | 2.54 | 0.0278 | 1.1
CGAACAAGGTCACCAGGACAGTGAAGAGGTTGGA | 6.81 | 6.95 | 3.8 | 7.03 | 4.15 | 3.1 | 2.83
CGTCCAAGGTCGAAGGTCAGTGAAGAGATGACGG | 4.83 | 4.64 | 1.82 | 6.09 | 3.04 | 0.66 | 1.14
